From PubChem BioAssay
This excerpt belongs to a sample that is enriched for hits.
BLM helicase inh: qHTS Assay for Inhibitors of Bloom's syndrome helicase (BLM) | RecQ-like DNA helicase BLM (Homo sapiens), P54132 | recombinant BLM DNA unwinding, fluorescence dequenching | Potency, µM (series often up to 56.1 µM), most hits filed as inhibitors | actives 0.2% (n = 350,000); also: nearly all actives have a fitted effect of over 35% in size
RGS12 GoLoco inh: qHTS Assay for Inhibitors of RGS12 GoLoco Motif Activity (Red Fluorophore); actives 0.44% (n = 230,000); Potency, µM (doses to about 61.6 µM), usual class: inhibitors; Guanine nucleotide-binding protein G(i) subunit alpha-1 (Homo sapiens), P63096; AID 880, 2007; Gai1:RGS12 GoLoco peptide FP, rhodamine, 10 min; active = well fitted inhibition curve with a large enough effect, not every such curve was filed as active; inactive = no such curve, though single readings can be large or run the other way; also: nearly all actives have a fitted effect of over 30% in size
APE1 inh: qHTS Assay for Inhibitors of the Human Apurinic/apyrimidinic Endonuclease 1 (APE1); recombinant APE1, TAMRA/BHQ-2 abasic DNA cleavage fluorescence; Potency, µM (titrated, usually from 65.8 µM), hits mostly inhibitors; actives 0.35% (n = 350,000); DNA repair nuclease/redox regulator APEX1 (Homo sapiens), P27695; also: nearly all actives have a fitted effect of over 55% in size
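Activity was derived from the fluorescence gain between first and third kinetic reads (60 s intervals, ex 525/em 598 nm) after 50 nM THF-abasic TAMRA/BHQ-2 duplex was added to 0.75 nM APE1 preincubated 15 min with compound.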
KDM4E inh: qHTS Assay for Inhibitors of Human Jumonji Domain Containing 2E (JMJD2E) | Potency, µM (top dose mostly 57.1 µM), hits mostly inhibitors | Lysine-specific demethylase 4E (Homo sapiens), B2RXH2 | JMJD2E catalytic domain, FDH-coupled NADH fluorescence (FDH is formaldehyde dehydrogenase) | actives 1.6% (n = 230,000); active = well fitted inhibition curve with a large enough effect, not every such curve was filed as active; inconclusive = small, poorly fitted or top-dose-only effect, or another doubt; inactive = no such curve, though single readings can be large or run the other way; also: nearly all actives have a fitted effect of over 50% in size
RECQ1 helicase: qHTS Assay for Inhibitors of RecQ-Like Dna Helicase 1 (RECQ1); actives 0.54% (n = 240,000); Potency, µM (top dose mostly 57.3 µM), usual class: inhibitors; RECQ1 DNA unwinding, red fluorescence kinetic read; ATP-dependent DNA helicase Q1 (Homo sapiens), P46063; also: nearly all actives have a fitted effect of over 30% in size
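RECQ1T1 50 nM; forked duplex (20 bp + 30-nt ss tails) 200 nM, ATP 2 mM final; pH 8.0, 2 mM MgCl2, 2.5 ug/ml poly(dI-dC); 15 min compound preincubation; discontinuous kinetic read over 2 h at RT.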
L3MBTL1 inh: qHTS Assay for the Inhibitors of L3MBTL1; actives 0.66% (n = 230,000); AID 485360, 2010; Potency, µM (series often up to 57.1 µM), actives largely listed as inhibitors; AlphaScreen L3MBTL1–H3K9me1 peptide binding; also: nearly all actives have a fitted effect of over 60% in size
Target sequence (Q9Y468 whole entry, looked up): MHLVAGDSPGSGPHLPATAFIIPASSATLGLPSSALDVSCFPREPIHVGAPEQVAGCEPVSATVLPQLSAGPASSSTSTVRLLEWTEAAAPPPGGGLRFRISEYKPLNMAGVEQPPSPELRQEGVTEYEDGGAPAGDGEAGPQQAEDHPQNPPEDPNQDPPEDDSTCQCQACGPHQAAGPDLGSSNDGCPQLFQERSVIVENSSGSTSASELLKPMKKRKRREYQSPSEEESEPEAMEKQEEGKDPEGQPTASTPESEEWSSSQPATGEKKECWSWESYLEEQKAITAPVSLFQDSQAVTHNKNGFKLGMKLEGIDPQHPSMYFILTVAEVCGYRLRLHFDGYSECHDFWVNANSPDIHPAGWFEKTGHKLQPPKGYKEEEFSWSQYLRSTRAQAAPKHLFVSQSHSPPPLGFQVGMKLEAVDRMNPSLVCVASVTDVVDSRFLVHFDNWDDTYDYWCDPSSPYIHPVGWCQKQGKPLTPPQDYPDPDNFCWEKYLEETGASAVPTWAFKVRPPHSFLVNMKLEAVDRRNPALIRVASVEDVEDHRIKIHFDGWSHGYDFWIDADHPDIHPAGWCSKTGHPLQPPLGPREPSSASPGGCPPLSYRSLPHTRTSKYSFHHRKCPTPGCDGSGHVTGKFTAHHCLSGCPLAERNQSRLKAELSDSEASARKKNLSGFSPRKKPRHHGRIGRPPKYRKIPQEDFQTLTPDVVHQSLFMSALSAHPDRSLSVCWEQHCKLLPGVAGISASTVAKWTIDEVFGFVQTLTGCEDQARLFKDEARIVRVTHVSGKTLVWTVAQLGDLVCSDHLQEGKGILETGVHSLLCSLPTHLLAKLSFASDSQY
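Read-out is AlphaScreen signal from streptavidin donor and nickel chelate acceptor beads (10 ug/mL final each) bridging L3MBTL1 (50 nM) and biotinylated K9-monomethylated H3(1-15) peptide (75 nM), after 30 min compound exposure at room temperature.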
Numbers stand for hits; – = inactive; ? = inconclusive; · = no result shown; ! = a repeat was not active; [ ] = remark or other dose. Unless noted, calls follow the shape of the dose curve; as a rule, active = well fitted curve in the direction sought with a large enough effect; inconclusive = small, poorly fitted or top-dose-only effect, or another doubt; inactive = no such curve, though single readings can be large; an effect the other way counts as inactive or inconclusive.

SMILES	BLM helicase inh	RGS12 GoLoco inh	APE1 inh	KDM4E inh	RECQ1 helicase	L3MBTL1 inh
Cc1ccc(CNc2ccc(O)cc2)cc1	25.1µM	17.8µM	–	11.2µM	–	25.1µM
Cc1c(Cc2ccccc2)c(=O)oc2c(O)c(O)ccc12	13µM	–	–	3.2µM	–	–
Cc1ccc(NC(=O)Cn2c(=O)n(Cc3nc(C)no3)c(=O)c3cc4c(cc32)OCO4)c(Cl)c1	–	·	·	·	·	·
Cc1cc(SCC(=O)NCc2ccccc2)nc(=O)[nH]1	–	·	·	·	·	·
O=C1C=C(N2CCOCC2)c2ccccc2C1=O	8.91µM	·	–	·	·	–[2.29 µM]
O=C(CCNNC(=O)c1ccncc1)NCc1ccccc1	–	–	–	8.91µM!	–	–
CN(C1=C(NC(=O)c2ccc(Cl)cc2)C(=O)c2ccccc2C1=O)c1ccccc1	–	·	–	–	–	7.94µM
CNc1cccccc1=S	–	–	?	25.1µM	?	3.98µM
Cn1nc(-c2ccccn2)nc2c(=O)n(C)c(=O)nc1-2	1µM	–	?	7.08µM	4.47µM	·
COc1cc(OC)c2c(O)c3c(c(-c4c5c(c(O)c6c(OC)cc(OC)cc46)CO[C@@H](C)[C@H]5O)c2c1)[C@H](O)[C@H](C)OC3	?	–	?	?	25µM	?
O=C(O)c1ccccc1-c1c2cc(I)c(=O)c(I)c-2oc2c(I)c(O)c(I)cc12	28µM	·	25µM	·	22µM	·
Cc1cc(C)cc(NC(=O)CSc2nnc(CNC(=O)c3c(F)cccc3Cl)o2)c1	–	·	·	·	·	·
O=Cc1ccc(-c2ccccc2C(=O)O)o1	–	–	–	?	–	–
CC(=O)N(C(C)=O)N1C(=O)c2cccc3c(N4CCOCC4)ccc(c23)C1=O	–	–	–	–	–	–
Cc1ccc(-n2cccc2/C=C2/C(=N)N3C(=NC2=O)SN=C3S(C)(=O)=O)cc1	–	–	?	–	25.1µM	?
O=C(/C=C/c1ccc(O)c(O)c1)c1ccccc1O	–	–	–	25µM	–	–
O=C(O)CCCNC(=O)CCn1nnc2ccccc2c1=O	–	–	–	–	–	–
C[n+]1cnc(-c2ccccc2)cc1-c1ccccc1	–	14.1µM	–	?	–	–
CC(=O)Nc1c(C(=O)Nc2cccc(C)c2)nnn1-c1ccc(C)cc1	–	·	·	·	·	·
C=C(C)[C@]12C[C@@H](C)[C@@]34OC(Cc5ccccc5)(O[C@@H]1[C@@H]3C=C(COC(=O)Cc1cc(OC)c(O)cc1I)C[C@]1(O)C(=O)C(C)=C[C@@H]41)O2	–	–	–	·	–	·
Cc1ccc(C(=O)O)cc1-c1ccc(C=C2C(=O)c3ccccc3C2=O)o1	–	–	–	?	–	25µM
COC(=O)C(NS(=O)(=O)c1ccc(C)cc1)c1ccccc1 (stereo not drawn)	–	–	–	–	–	–
O=C(CSc1nnc(SCc2ccccc2)s1)N/N=C/C=C/c1ccco1	25µM	–	13µM	?	22µM	28µM
O=C1C=C(O)c2c(O)cccc2C1=O	–	–	?	6.3µM	?	·
CC(C)c1ccc(NC(=O)CN2C(=O)COc3ccc(S(=O)(=O)Nc4ccccc4)cc32)cc1	–	·	·	·	·	·
SMILES	BLM helicase inh	RGS12 GoLoco inh	APE1 inh	KDM4E inh	RECQ1 helicase	L3MBTL1 inh
Cc1c(CBr)[n+](=O)c2c(n1[O-])C(Br)CCC2Br (stereo not drawn)	–	–	–	28µM	–	–
O=C(CSc1nc2c([nH]c3ccccc32)c(=O)n1-c1ccc(F)cc1)NC1CCCCC1	–	·	·	·	·	·
Cc1ccc(NS(=O)(=O)c2cc([N+](=O)[O-])ccc2NNC(=S)Nc2cccc(Cl)c2)c(C)c1	–	–	–	?	–	25.1µM
Cc1nn(-c2ccc(Cl)cc2)c(=O)c2ccccc12	–	–	–	–	–	–
O=[N+]([O-])c1ccc(N2CCN(CCOCCO)CC2)c([N+](=O)[O-])c1	–	–	–	10µM	–	–
O=c1cc(-c2ccc(O)c(O)c2)oc2ccccc12	–	–	–	8.91µM	–	·
Nc1nc2c(ncn2[C@@H]2C=C[C@@H](CO)C2)c(=O)[nH]1	·	–[14.2 µM]	·	·	·	·
COc1ccc2oc(=O)cc(CN3CCN(C(=O)c4ccccc4Br)CC3)c2c1	–	·	·	·	·	·
O=C(/C=C\c1ccccc1)NCC(=O)N/N=C/c1ccc(O)cc1O	–	·	–	·	·	·
CCS(=O)(=O)N1CCc2cc(C(=O)NCc3ccccc3)ccc21	–	·	·	·	·	·
CC(=O)Nc1ccc(-c2csc(N3CCC(C(N)=O)CC3)n2)cc1	·	·	–	·	·	·
CCOC(=O)C1(C)/C(=N/Nc2ccccc2OC)C(=O)C(=O)N1c1ccccc1 (stereo not drawn)	–	–	–	25.1µM	–	?
CCOCCCNC(=O)/C(C#N)=C/c1cc(OC)c(O)c([N+](=O)[O-])c1	–	–	–	?	–	–
COC(=O)CC1c2ccccc2C=C(C)N1C(=O)OC (stereo not drawn)	–	–	–	–	–	·
COC1=C(Nc2ccccc2OC)C(=O)c2ccccc2C1=O	–	–	–	?	–	20µM
Cc1cccnc1NCc1ccc(O)c2ncccc12	–	–	–	18µM	–	28µM
COC(=O)C1(C(=O)OC)CC2=CC(CC2=O)Cc2ccccc2[C@@H]1C[N+](=O)[O-] (stereo partly drawn)	–	22.4µM	–	–	–	·
CC1(C)CC(=O)C(N=Nc2cc(S(=O)(=O)N3CCOCC3)ccc2Cl)=C(O)C1	–	–	10µM	–	–	32µM
COc1ccc(CCNC(=O)c2ccc(S(=O)(=O)N(C)c3ccccc3)cc2)cc1OC	–	·	–[12.4 µM]	·	·	·
O=S(=O)(Nc1ccc(-c2ccc(N3CCCC3)nn2)cc1)c1ccc(OC(F)(F)F)cc1	–	·	·	·	·	·
O=C(NNC(=O)c1cccnc1SCc1cccc([N+](=O)[O-])c1)c1ccc(F)cc1	–	–	–	–	–	–
CC(C)(C)n1ncc2c(=O)n(Cc3ccccc3C#N)cnc21	·	·	–	·	·	·
COc1ccc2nc(NC(=O)c3cccc(S(=O)(=O)N4CCOCC4)c3)sc2c1	–	–	–	?	–	–
